Screens: PubChem, several laboratories
In the library only some 0.74% were active in any assay of this set; here they are far more common.
Furin inhibitor = inhibitors of human furin | P09958 | purified furin, fluorogenic substrate cleavage | inhibition, % at 20 µM or 30 µM | actives 0.061% (n = 220,000) | AID 463115; in the data active = inhibition above about 25%
pCIP destab = compounds decreasing mouse p/CIP protein stability; decrease of EGFP signal, % at 10 µM; AID 1984; actives 0.01% (n = 290,000); F442A p/CIP-EGFP cells, EGFP fluorescence, 16 h;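 active = EGFP signal decrease of at least 30% at 10 µM or well 3 SD below plate mean, unless failing retest; inactive = the rest, including hits failing retest or dose response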
DTT redox prof = compounds producing H2O2 with reducing agent – biochemical, NIH compound library profiling, artefact control for MLSCN library redox annotation, primary screen. DTT-dependent redox cycling H2O2, phenol red/HRP absorbance; 100% = 100 µM peroxide control, 0% = buffer. activation, % at 10 µM. actives 0.03% (n = 200,000). AID 878;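 active = activation of at least 50% relative to the plate's high and low controls in the primary single-dose screen; inactive = activation below 50%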;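 note: compound incubated with DTT at 0.8 mM final as the reducing agent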
TbHK1 inh = T. brucei hexokinase 1 inhibition | recombinant TbHK1, G6PDH-coupled NADH A340 | inhibition, % at 10 µM | actives 0.11% (n = 220,000) | AID 1430;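 active = inhibition of 50% or more in the single-dose primary screen; inactive = inhibition below 50%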
Efa HMGR inh = E. faecalis class II HMG-CoA reductase inhibition; purified E. faecalis HMGR, NADPH absorbance 340 nm kinetic; inhibition, % at 10 µM; actives 0.41% (n = 190,000); AID 1066;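 active = inhibition above a set limit, the median over all tested compounds plus 3 SD, cut at about 9.5% in these data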;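 note: enzyme runs in reverse so mevalonate oxidation gives rising NADPH absorbance; 0% = complete reaction with DMSO and 100% = background rate lacking mevalonate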
p97 inhibitor = blocks human p97 ATPase activity; inhibition, % at 8 µM; AID 1481; actives 0.42% (n = 220,000); P55072; recombinant p97 ATPase, Kinase-Glo ATP luminescence, 3 h; in the data active = inhibition above about 15%;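 note: 0% = DMSO vehicle and 100% = wells lacking enzyme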
An asterisk follows results filed as active; · = not tested or not shown.

SMILES	Furin inhibitor	pCIP destab	DTT redox prof	TbHK1 inh	Efa HMGR inh	p97 inhibitor
COc1ccc(OC)c(N(CC(=O)NCCSC2CCCCC2)S(=O)(=O)c2ccccc2)c1	·	-5	·	·	·	·
CSc1ccc(CN2CCN(Cc3ccccc3)C(CCO)C2)cc1 (stereo not drawn)	-23	-8	-2	5	11*	3
Cn1c(=O)c2c(nc(SCC(=O)N3CCc4ccccc43)n2Cc2ccc(F)cc2)n(C)c1=O	28*	·	1	1	·	7
O=C(COc1ccc2ccccc2c1)N1CCN(C(=O)c2ccco2)CC1	-17	7	1	-7	10*	2
COc1cc(/C=C2\CC/C(=C\c3cc(OC)c(O)c(OC)c3)C2=O)cc(OC)c1O	2	-7	6	-10	6	19*
Cc1ccc(C)c(OCCCC(C)(C)C(=O)O)c1	-11	-10	0	1	9.6*	3
COc1ccc(S(=O)(=O)C(C#N)c2nc3ccccc3nc2N2CCCCC2)cc1 (stereo not drawn)	-23	-59	-1	-23	-12	-1
COc1ccc(CN2CCC(CO)(Cc3ccccc3C(F)(F)F)CC2)c(F)c1	-26	4	-3	8	10*	2
Cc1ccc(C(=O)NC2CCCc3ccccc32)o1 (stereo not drawn)	25*	4	2	-2	1	1
Cc1csc(=O)n1CCC(=O)OCC(=O)N(CC(C)C)c1c(N)n(Cc2ccccc2)c(=O)[nH]c1=O	·	-16	·	·	·	·
CN(C)C(CNC(=O)c1ccc(C2SCCS2)cc1)c1ccccc1 (stereo not drawn)	·	4	·	·	·	·
c1ccc(-c2nc(C3CCCCC3)no2)cc1	-21	0	2	9	-6	4
Clc1ccc(NNc2ccnc3cc(Cl)ccc23)cc1	-9	-1	1	-5	15*	1
Cc1c(CN2CCc3c([nH]c4ccccc34)C2C2CCCCC2)cnn1C (stereo not drawn)	-24	-7	-1	-20	19*	2
CCCCNC(=O)Nc1ccccc1C(=O)NCCC	-1	-2	0	2	0	-6
Cc1ccccc1NC(=O)c1nn(C)c2c1CS(=O)(=O)c1ccccc1-2	·	7	·	·	·	·
CCc1nnc(SCC(=O)N2CCCC(N3CCN(c4ccccc4C)CC3)C2)o1 (stereo not drawn)	·	14	·	·	·	·
COC(=O)CNC(=O)c1cc(OC)cc(OC)c1	-31	17	0	-6	18*	7
CCOCCc1nnc(NC(=O)CS(=O)(=O)Cc2ccccc2)s1	·	39	·	·	·	·
CC(O)C(=O)N/N=C/c1ccccc1C(=O)O (stereo not drawn)	-26	-5	0	-1	13*	5
COc1cccc(CNC(=O)c2ccc(C)c(NC3=NC4CS(=O)(=O)CC4S3)c2)c1 (stereo not drawn)	·	1	·	·	·	·
COc1ccc(C/C(C)=N/NS(=O)(=O)c2ccc(Br)cc2)cc1	-25	8	1	-11	15*	2
Nc1nn2cc(-c3ccccc3)nc2c2ccccc12	-27	3	-1	-12	11*	-17
O=C(COC(=O)CCN1C(=O)c2ccccc2C1=O)Nc1ccc(S(=O)(=O)N2CCCC2)cc1	-19	-12	0	3	1	-4
Cc1sc2ncnc(OCC(=O)N3CC(=O)Nc4ccccc43)c2c1C	-20	18	0	-7	-6	5
SMILES	Furin inhibitor	pCIP destab	DTT redox prof	TbHK1 inh	Efa HMGR inh	p97 inhibitor
CCN(c1ccccc1)S(=O)(=O)c1ccc(OC)c(NC(=O)C2CC(=O)N(Cc3ccccc3)C2)c1 (stereo not drawn)	-16	-18	·	-16	·	-7
O=C(N/N=C/c1c[nH]c2ccccc12)c1cc(-c2ccccc2)n[nH]1	11	-6	1	-14	-5	4
CC(=O)C1=C(C)NC(=O)CC1c1ccc(Br)cc1 (stereo not drawn)	-28	-5	-2	0	-5	5
CN(Cc1ccon1)C(=O)CC1C(=O)NCCN1CC1CCCCC1 (stereo not drawn)	-11	-6	-1	8	-5	-1
O=C(COCc1nc2ccccc2c(=O)[nH]1)NCC1CCCCC1	-16	-6	0	-6	15*	-4
Cc1cccc(C(=O)O/N=C2/CC3CCC2(C)C3(C)C)c1 (stereo not drawn)	-26	-10	1	2	11*	-3
Cc1ccc(N2C(=O)C3C4C=CC(C4)C3C2=O)cc1C (stereo not drawn)	-11	-2	-1	6	-10	6
O=C(Nc1ccc2c(c1)OCCO2)C1CCCN1C(=O)Nc1ccc(F)cc1 (stereo not drawn)	·	-14	·	·	·	·
Cc1ccc(OCC(=O)N2CCN(C(=O)c3ccco3)CC2)cc1	-15	36	-2	3	2	-6
CCn1c(=O)c2cc(C(=O)NC(C)C)sc2c2ccccc21	-28	-1	·	-28	·	15*
Nc1ccc(O)c(-c2nc3ccccc3s2)c1	-7	3	-3	-12	-5	-4
CNC(=O)/C(C#N)=C/c1cn(CC(=O)NCc2ccco2)c2ccccc12	-20	19	0	-12	0	2
CC(=O)Nc1cn(-c2ccccc2)nc1-c1ccccc1	-13	5	-1	-4	-9	0
CCN(Cc1cc(=O)n2cc(Cl)c(C)c(Cl)c2n1)Cc1nc2ccccc2c(=O)[nH]1	-30	-34	0	-10	10*	3
COc1ccc(CNC(=O)C(NC(C)=O)C(=O)Nc2ccc(C(C)C)cc2)cc1 (stereo not drawn)	-12	-5	-2	-3	12*	1
CN(C)c1ccc(/C=N/N(CCC#N)C2=NS(=O)(=O)c3ccccc32)cc1	·	-10	·	·	·	·
CCC(C)[C@H](NC(=O)Nc1ccccc1F)C(=O)O (stereo partly drawn)	-4	1	·	-2	·	3
CS(=O)(=O)N(CC(=O)NCc1ccco1)c1cccc([N+](=O)[O-])c1	-27	-7	0	0	3	3
COc1ccc(CC2(CO)CCN(Cc3cccc4nccnc34)CC2)cc1	-15	-14	0	-1	1	-1
COc1ccc(NC(=O)NNC(=O)COc2ccc(Cl)cc2C)cc1OC	·	-4	·	·	·	·
Cc1ccc2oc(-c3ccccc3C(=O)O)cc(=O)c2c1	-22	-14	-2	4	-3	4
CN(Cc1ccccc1)c1nc(N)nc(Cl)c1C=O	-25	1	0	1	14*	4
N#Cc1cnc(NOCc2ccc(Cl)cc2)nc1	-28	-6	0	-3	9.6*	10
O=C(N/N=C/c1ccc[nH]1)c1ccccc1O	-15	-2	0	-25	10*	4
Cc1ccc2nc(-c3sc4nc(C)ccc4c3N)[nH]c2c1	2	8	0	-12	26*	-17
